# Experimental data published in PubChem BioAssay (NCI).
# This is part of a sample that, as a whole, favours compounds with a hit. Of some 79,000 tested, about 15% had one in any assay. Values without a mark were called inactive. Activity calls are given as the source filed them. No stated cut-off is given here; in the data, active means growth inhibition above about 70%; inactive means the rest.
# Columns and labels:
# [1] = NCI Yeast Anticancer Drug Screen. Data for the rad50 strain (AID 155);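 further: 0% = growth of vehicle-only cultures of the same strain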; settings: S. cerevisiae rad50 strain growth inhibition, stronger effect = higher value
# Outline: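 Cells are treated with compound, grown, and their growth is then scored against vehicle-only cultures of the same repair-deficient yeast strain.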
# [2] = NCI Yeast Anticancer Drug Screen. Data for the mec2-1 strain (AID 157); settings: S. cerevisiae mec2-1 strain, stronger effect = higher value
# Outline: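 Readout is yeast growth inhibition, normalised to vehicle-treated controls, in the mec2-1 strain exposed to compound.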
# [3] = NCI Yeast Anticancer Drug Screen. Data for the sgs1 mgt1 strain (AID 161);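 further: 0% = growth of cultures given vehicle only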; settings: S. cerevisiae sgs1 mgt1 strain, stronger effect = higher value
# Outline: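 Growth of a repair-deficient yeast mutant was monitored after compound treatment and expressed as inhibition relative to vehicle-treated cultures.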
# [4] = NCI Yeast Anticancer Drug Screen. Data for the cln2 rad14 strain (AID 165);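 further: 0% = growth equal to vehicle treated cultures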; settings: S. cerevisiae cln2 rad14 strain, stronger effect = higher value
# Outline: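 Relative to vehicle controls, growth inhibition of compound-treated cln2 rad14 yeast was recorded.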
# [5] = NCI Yeast Anticancer Drug Screen. Data for the bub3 strain (AID 167); settings: S. cerevisiae bub3 mutant strain, stronger effect = higher value
# Outline: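 Part of a panel of yeast mutants defective in DNA damage repair or cell cycle regulation. Each strain is grown with compound, and inhibition is calculated relative to solvent-treated cultures.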
# [6] = NCI Yeast Anticancer Drug Screen. Data for the mlh1 rad18 strain (AID 175); settings: S. cerevisiae mlh1 rad18 strain growth inhibition, stronger effect = higher value
# Outline: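 Test agents were incubated with a yeast strain of defined genotype (DNA damage repair defect). Inhibition of growth was derived by comparison with vehicle-exposed cultures.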
# [7] = at 5.0 µM (retest, dose inferred, filed as 0.5)
# [8] = at 50.0 µM (retest, dose inferred, filed as 5.0)
Structure (SMILES),"growth inhibition [1, 7]","growth inhibition [1, 8]",growth inhibition ([1]; at 50.0 µM),"growth inhibition [2, 7]","growth inhibition [2, 8]",growth inhibition ([2]; at 50.0 µM),"growth inhibition [3, 7]","growth inhibition [3, 8]",growth inhibition ([3]; at 50.0 µM),"growth inhibition [4, 7]","growth inhibition [4, 8]",growth inhibition ([4]; at 50.0 µM),"growth inhibition [5, 7]","growth inhibition [5, 8]",growth inhibition ([5]; at 50.0 µM),"growth inhibition [6, 7]","growth inhibition [6, 8]",growth inhibition ([6]; at 50.0 µM)
O=[N+]([O-])c1ccc(-c2ccccc2Cl)c([N+](=O)[O-])c1,2%,95% (active),95.8% (active),-7%,92% (active),95.7% (active),6%,96% (active),91.2% (active),-8%,83% (active),80.1% (active),-6%,93% (active),95.8% (active),5%,97% (active),93.7% (active)
Nc1ccc2c(SCC(=O)Nc3ccccc3-c3ccccc3NC(=O)CSc3c4ccccc4nc4cc(N)ccc34)c3ccccc3nc2c1,25%,97% (active),90% (active),24%,98% (active),92.5% (active),33%,97% (active),91.2% (active),17%,97% (active),78.8% (active),27%,97% (active),90.5% (active),11%,96% (active),87.5% (active)
Cc1cn(C(C#N)=C(C#N)C#N)c2ccccc12,0%,25%,14.4%,6%,11%,22.5%,-8%,32%,-4.65%,-2%,26%,-37.4%,-2%,-3%,18.2%,1%,16%,-16.2%
C=CCOc1ccc(/C=N/NC(N)=S)cc1,10%,83% (active),88.3% (active),13%,81% (active),87.3% (active),15%,78% (active),44%,6%,87% (active),58.2%,5%,91% (active),88.1% (active),10%,90% (active),52.1%
Nc1ccc(-c2ccc(N)cc2S(=O)(=O)O)c(S(=O)(=O)O)c1,2%,0%,-27.6%,0%,-5%,-14.2%,-1%,-1%,-5.9%,-2%,-5%,23.4%,2%,7%,1.8%,-7%,-4%,-38.7%
CCn1c2ccccc2n2c(=O)cc(-c3ccccc3)c(C#N)c12,7%,2%,27.1%,-2%,-2%,12.7%,-12%,0%,33.6%,7%,-9%,12.3%,7%,11%,18.4%,-2%,-4%,24.4%
N=Nc1c(OC(=O)Nc2cccc(Cl)c2)[nH]c2ccccc12,36%,99% (active),98.7% (active),14%,99% (active),98.8% (active),28%,99% (active),99% (active),15%,99% (active),98.2% (active),1%,99% (active),98.4% (active),33%,99% (active),99.1% (active)
Cc1cc(C)nc(CCSS(=O)(=O)O)c1,-4%,5%,12.7%,-17%,2%,-0.95%,2%,6%,3.35%,-1%,-8%,0.65%,-1%,-6%,40.9%,12%,6%,5.85%
CC12CC(Sc3ccccc3N1)c1ccccc1O2 (stereo not given),37%,54%,42.2%,28%,46%,25.3%,43%,80% (active),51.8%,33%,40%,27.4%,40%,73% (active),76.3% (active),40%,73% (active),44.5%
Oc1cccc2cc(Br)cnc12,24%,99% (active),84% (active),-17%,99% (active),91.6% (active),-10%,99% (active),81.5% (active),2%,99% (active),88.8% (active),-25%,99% (active),88.2% (active),21%,99% (active),74.7% (active)
